Inconclusive results are not listed. Entries that show only a call come without a potency. The source made the active and inactive calls. Calls follow the shape of the dose curve; as a rule, active = well fitted activation curve with a large enough effect; inconclusive = small, poorly fitted or top-dose-only effect; inactive = flat fitted curve, though single readings scatter.
experiment: qHTS for Inhibitors of Cell Surface uPA Generation: Confirmatory Assay for Cherry-picked Compounds; conditions: cell surface uPA activity generation, qHTS confirmation; series mostly up to 115 µM
How it was run: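 RAW 264.7 cells at 4000/well, incubated overnight, then treated with compounds. After 24 h at 37 C, viability was read by ATPlite luminescence. An increase in signal indicates blocked uPA-dependent LF entry.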
Potency is read from the fitted curve at half-maximal effect.

Row | SMILES | Potency
1 | O=C(c1cc([N+](=O)[O-])cc([N+](=O)[O-])c1)N(c1ccccn1)c1ccccn1 | inactive
2 | CCOc1ccc(NS(=O)(=O)c2coc(C(N)=O)c2)cc1 | inactive
3 | C[C@H]1CN([C@@H](C)CO)C(=O)c2cc(NS(=O)(=O)c3ccc(Cl)cc3)ccc2O[C@@H]1CN(C)CC1CCCCC1 | inactive
4 | N#CCC(=O)N/N=C/c1ccc(OCC(=O)Nc2ccc(F)cc2)cc1 | inactive
5 | CCCCNC(=O)C1CCN(S(=O)(=O)c2c(C)noc2/C=C\c2ccc(OC)cc2)CC1 | inactive
6 | O=C(Nc1ccnn1C1CCN(CCCC2CCCC2)CC1)c1ccccc1 | inactive
7 | CN(C(=O)c1ccccc1C(=O)OCC(=O)NCc1ccccc1)C1CCCCC1 | inactive
8 | CC1CCCC(NC(=O)CNC(=S)N(Cc2ccccc2)Cc2cccs2)C1C (centres undefined) | inactive
9 | O=C(c1ccc(NC(=S)NCc2ccc(Cl)cc2)cc1)N1CCCCC1 | inactive
10 | CC(=O)c1ccc(NC(=O)Nc2ccc(Br)cc2C)cc1 | inactive
11 | CCc1nc(SCC(N)=O)c2c(=O)n(C)c(=O)n(C)c2n1 | inactive
12 | CC(C)(O)C#Cc1ccc(C(=O)N2CCCC(CCC(=O)NCc3ccccc3F)C2)cc1 (centres undefined) | inactive
13 | CCN(CC(=O)Nc1c(F)cccc1F)C(=O)c1ccc(-c2ccc(C(C)=O)cc2)o1 | inactive
14 | NS(=O)(=O)c1ccc(CCNC(=O)c2ccc(Cl)s2)cc1 | inactive
15 | Cn1cc(SCC(=O)Nc2nccs2)c2ccccc21 | inactive
16 | S=C(Nc1ccccc1Cl)N1CCCC(c2ccccc2)=N1 | 13.1 µM (active)
17 | Cc1ccc(C)c(-c2ccc(=O)n(Cc3c(F)cccc3Cl)n2)c1 | inactive
18 | COc1ccc2cc(CCNC(=O)c3ccc4c(c3)OCO4)c(=O)[nH]c2c1 | inactive
19 | O=C(Nn1cnnc1)c1ccc(Cl)cc1 | inactive
20 | COc1cc(CCC(=O)OCC(=O)Nc2ccc(C)cc2Br)cc(OC)c1OC | inactive

Row | SMILES | Potency
21 | COc1ccc(N2CC(C(=O)Nc3nnc(SCCC4OCCO4)s3)CC2=O)cc1 (centres undefined) | inactive
22 | Cc1ccc(NC(=O)CSc2nncn2N)cc1C | inactive
23 | Cc1[nH]c2ccccc2c1C(=O)COC(=O)c1cccc(S(=O)(=O)N2CCCCC2)c1 | inactive
24 | CC1(C)C([N+](=O)[O-])C(c2ccc(F)cc2)NC(c2ccc(F)cc2)C1[N+](=O)[O-] (centres undefined) | inactive
25 | COc1ccc(-n2nc(C(=O)Nc3cc(OC)c(OC)c(OC)c3)c3ccccc3c2=O)c(OC)c1 | inactive
26 | COC(=O)c1cc(CNC(=O)c2ccc(N3CCCC3)c([N+](=O)[O-])c2)ccc1OC | inactive
27 | Cc1ccc(NC(=O)CC2OC(=O)c3ccccc32)cc1S(=O)(=O)N1CCOCC1 (centres undefined) | inactive
28 | COc1cc(CN2CCN(S(=O)(=O)c3ccccc3)CC2)cc(OC)c1OC | inactive
29 | CC(=O)N1CCN(C(=O)CSc2cc(C)c(Br)cc2C)CC1 | inactive
30 | CCCCN(CC(=O)Nc1cccc(S(=O)(=O)N2CCCC2)c1)Cc1nc2ccccc2c(=O)[nH]1 | inactive
31 | CN(CC(=O)NCc1ccco1)CC(=O)Nc1c(Cl)cccc1Cl | inactive
32 | CCc1ccccc1N1C(=O)CC(Sc2nccc(C)n2)C1=O (centres undefined) | inactive
33 | C[C@H](O)[C@@H]1C(=O)N2CCc3ccc(-c4cccc(F)c4)cc3[C@@H]2C[C@@H]1N(C)C(=O)C(C)(C)C | inactive
34 | CCN1CCN(Cc2ccc(NC(=O)c3cc(NC(=O)c4cncc(-c5cccs5)c4)cc(OC)c3)cc2C(F)(F)F)CC1 | inactive
35 | CC1(C)CC(CCC(=O)NC(=S)Nc2ccccc2Cl)C(=O)O1 (centres undefined) | inactive
36 | CCOC(=O)C1CCN(C(=O)COC(=O)c2c(C)c(CC)nc3ccccc23)CC1 | inactive
37 | COc1ccc2c(c1)c1nnc(SCC(=O)Nc3ccccc3F)nc1n2C | inactive
38 | CCOC(=O)C1=CC[C@@H](c2cc3ccc(OC)cc3n2C)N(S(=O)(=O)c2ccc(C)cc2)[C@H]1C(=O)OCC | inactive
39 | Cc1nnc2ccc(-c3ccc(NS(=O)(=O)c4ccc(Cl)s4)cc3)nn12 | inactive
